From ChEMBL document CHEMBL2218924, “A broad activity screen in support of a chemogenomic map for kinase signalling research and drug discovery” (Biochem J, 2013)

What was measured:
[1] = biological target: Homeodomain-interacting protein kinase 3 (Homo sapiens) (UniProt Q9H422); settings: at 10 µM
[2] = biological target: T1, Serine/threonine-protein kinase haspin (Homo sapiens) (UniProt Q8TF76); settings: at 1 µM
T1 sequence (whole entry): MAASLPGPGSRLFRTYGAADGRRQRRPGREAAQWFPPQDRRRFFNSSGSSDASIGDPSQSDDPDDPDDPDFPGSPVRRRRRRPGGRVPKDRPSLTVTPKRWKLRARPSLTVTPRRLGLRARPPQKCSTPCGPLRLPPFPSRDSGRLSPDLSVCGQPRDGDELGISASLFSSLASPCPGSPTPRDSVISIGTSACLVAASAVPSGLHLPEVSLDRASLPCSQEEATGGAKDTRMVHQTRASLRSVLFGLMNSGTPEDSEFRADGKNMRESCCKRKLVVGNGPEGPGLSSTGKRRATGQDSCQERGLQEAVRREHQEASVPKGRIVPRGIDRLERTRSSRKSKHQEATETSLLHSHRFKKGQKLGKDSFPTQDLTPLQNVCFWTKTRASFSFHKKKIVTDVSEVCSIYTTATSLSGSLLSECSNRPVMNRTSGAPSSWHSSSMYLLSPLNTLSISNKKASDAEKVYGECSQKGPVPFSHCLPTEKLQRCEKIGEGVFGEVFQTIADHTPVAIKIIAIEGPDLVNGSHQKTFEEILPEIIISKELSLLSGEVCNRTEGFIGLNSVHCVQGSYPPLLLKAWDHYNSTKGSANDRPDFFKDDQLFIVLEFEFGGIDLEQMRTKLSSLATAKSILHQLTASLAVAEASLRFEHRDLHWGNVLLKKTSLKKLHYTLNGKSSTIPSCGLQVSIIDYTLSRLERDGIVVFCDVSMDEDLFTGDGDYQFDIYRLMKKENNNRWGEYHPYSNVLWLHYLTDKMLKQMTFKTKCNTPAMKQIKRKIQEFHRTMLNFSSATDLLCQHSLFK

[3] = biological target: T1, Serine/threonine-protein kinase haspin (Homo sapiens); settings: at 10 µM
[4] = biological target: Tyrosine-protein kinase HCK (Homo sapiens) (UniProt P08631); settings: at 1 µM
Sequence of Tyrosine-protein kinase HCK (Homo sapiens) (P08631 2-526 limits assumed): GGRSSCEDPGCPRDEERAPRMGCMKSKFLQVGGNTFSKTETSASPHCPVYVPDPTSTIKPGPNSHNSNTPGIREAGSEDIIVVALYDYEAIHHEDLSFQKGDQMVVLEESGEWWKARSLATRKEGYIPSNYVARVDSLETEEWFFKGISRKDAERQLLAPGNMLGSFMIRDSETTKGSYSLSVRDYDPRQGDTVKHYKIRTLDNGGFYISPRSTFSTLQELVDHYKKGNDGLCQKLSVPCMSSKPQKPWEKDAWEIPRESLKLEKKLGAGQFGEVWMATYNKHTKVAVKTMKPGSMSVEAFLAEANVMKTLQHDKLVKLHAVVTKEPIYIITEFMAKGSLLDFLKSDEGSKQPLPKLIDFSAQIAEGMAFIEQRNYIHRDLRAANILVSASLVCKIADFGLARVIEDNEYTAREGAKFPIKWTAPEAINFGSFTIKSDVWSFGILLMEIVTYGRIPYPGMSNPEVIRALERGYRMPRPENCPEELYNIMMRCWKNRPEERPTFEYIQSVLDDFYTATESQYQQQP

[5] = biological target: Tyrosine-protein kinase HCK (Homo sapiens) (UniProt P08631); settings: at 10 µM
[6] = biological target: Tyrosine-protein kinase HCK (Homo sapiens) (UniProt P08631); settings: at 1 µM; remark: listed apart in the source
[7] = biological target: Tyrosine-protein kinase HCK (Homo sapiens) (UniProt P08631); settings: at 10 µM; remark: listed apart in the source
[8] = biological target: Insulin-like growth factor 1 receptor (Homo sapiens) (UniProt P08069); settings: at 10 µM
Sequence of Insulin-like growth factor 1 receptor (Homo sapiens) (P08069 31-736 limits assumed): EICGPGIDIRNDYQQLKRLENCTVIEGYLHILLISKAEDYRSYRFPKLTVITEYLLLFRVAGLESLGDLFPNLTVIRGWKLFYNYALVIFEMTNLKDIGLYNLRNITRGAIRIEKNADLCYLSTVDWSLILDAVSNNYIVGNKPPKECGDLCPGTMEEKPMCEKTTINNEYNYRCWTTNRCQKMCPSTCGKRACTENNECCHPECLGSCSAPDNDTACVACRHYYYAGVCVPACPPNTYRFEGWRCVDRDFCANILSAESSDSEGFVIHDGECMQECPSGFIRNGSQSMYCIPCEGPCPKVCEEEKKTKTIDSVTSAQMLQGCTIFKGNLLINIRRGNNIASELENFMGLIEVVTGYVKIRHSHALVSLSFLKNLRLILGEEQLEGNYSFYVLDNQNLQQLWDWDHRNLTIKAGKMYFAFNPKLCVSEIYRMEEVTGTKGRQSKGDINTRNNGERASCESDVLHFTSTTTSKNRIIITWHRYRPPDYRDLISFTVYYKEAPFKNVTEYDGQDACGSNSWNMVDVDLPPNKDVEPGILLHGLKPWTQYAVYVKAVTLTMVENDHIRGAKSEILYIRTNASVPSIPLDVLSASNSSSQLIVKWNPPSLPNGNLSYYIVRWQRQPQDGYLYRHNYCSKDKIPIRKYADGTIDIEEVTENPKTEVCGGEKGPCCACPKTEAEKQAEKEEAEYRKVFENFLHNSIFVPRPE
Sequence of Insulin-like growth factor 1 receptor (Homo sapiens) (P08069 741-1367 limits assumed): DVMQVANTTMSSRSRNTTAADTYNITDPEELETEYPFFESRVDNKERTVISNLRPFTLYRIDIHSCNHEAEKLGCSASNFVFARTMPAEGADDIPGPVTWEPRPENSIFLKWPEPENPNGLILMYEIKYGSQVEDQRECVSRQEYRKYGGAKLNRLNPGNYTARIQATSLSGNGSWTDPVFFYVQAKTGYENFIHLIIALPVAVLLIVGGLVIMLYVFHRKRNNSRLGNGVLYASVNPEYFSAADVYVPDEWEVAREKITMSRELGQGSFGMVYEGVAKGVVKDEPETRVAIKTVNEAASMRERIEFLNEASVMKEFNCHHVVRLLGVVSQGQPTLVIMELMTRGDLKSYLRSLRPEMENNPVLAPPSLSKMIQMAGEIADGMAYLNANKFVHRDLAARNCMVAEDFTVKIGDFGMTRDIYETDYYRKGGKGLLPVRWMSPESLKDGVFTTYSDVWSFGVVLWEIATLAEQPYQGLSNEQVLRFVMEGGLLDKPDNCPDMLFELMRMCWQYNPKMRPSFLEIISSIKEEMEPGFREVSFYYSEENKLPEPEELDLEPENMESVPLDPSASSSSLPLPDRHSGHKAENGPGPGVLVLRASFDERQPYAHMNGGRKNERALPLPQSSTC

[9] = biological target: T2, Protein kinase C zeta type (Homo sapiens) (UniProt Q05513); settings: at 10 µM
T2 sequence (whole entry): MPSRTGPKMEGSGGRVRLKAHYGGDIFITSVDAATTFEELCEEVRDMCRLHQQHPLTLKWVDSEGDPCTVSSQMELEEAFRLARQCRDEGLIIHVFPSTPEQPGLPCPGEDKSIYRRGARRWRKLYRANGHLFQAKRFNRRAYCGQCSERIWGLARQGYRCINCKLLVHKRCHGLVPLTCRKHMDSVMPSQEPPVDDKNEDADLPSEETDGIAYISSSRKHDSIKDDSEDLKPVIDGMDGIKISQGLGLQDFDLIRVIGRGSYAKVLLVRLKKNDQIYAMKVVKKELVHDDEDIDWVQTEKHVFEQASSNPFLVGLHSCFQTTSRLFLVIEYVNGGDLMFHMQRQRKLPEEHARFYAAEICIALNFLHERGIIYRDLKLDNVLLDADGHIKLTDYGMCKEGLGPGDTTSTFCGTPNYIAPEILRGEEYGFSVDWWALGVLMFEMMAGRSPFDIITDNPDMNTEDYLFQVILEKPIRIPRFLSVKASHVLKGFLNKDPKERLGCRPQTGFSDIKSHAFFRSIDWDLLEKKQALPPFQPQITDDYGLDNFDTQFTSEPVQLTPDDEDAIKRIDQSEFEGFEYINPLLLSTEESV

[10] = biological target: Insulin-like growth factor 1 receptor (Homo sapiens) (UniProt P08069); settings: at 1 µM

Sequence of Homeodomain-interacting protein kinase 3 (Homo sapiens) (Q9H422 whole entry, looked up): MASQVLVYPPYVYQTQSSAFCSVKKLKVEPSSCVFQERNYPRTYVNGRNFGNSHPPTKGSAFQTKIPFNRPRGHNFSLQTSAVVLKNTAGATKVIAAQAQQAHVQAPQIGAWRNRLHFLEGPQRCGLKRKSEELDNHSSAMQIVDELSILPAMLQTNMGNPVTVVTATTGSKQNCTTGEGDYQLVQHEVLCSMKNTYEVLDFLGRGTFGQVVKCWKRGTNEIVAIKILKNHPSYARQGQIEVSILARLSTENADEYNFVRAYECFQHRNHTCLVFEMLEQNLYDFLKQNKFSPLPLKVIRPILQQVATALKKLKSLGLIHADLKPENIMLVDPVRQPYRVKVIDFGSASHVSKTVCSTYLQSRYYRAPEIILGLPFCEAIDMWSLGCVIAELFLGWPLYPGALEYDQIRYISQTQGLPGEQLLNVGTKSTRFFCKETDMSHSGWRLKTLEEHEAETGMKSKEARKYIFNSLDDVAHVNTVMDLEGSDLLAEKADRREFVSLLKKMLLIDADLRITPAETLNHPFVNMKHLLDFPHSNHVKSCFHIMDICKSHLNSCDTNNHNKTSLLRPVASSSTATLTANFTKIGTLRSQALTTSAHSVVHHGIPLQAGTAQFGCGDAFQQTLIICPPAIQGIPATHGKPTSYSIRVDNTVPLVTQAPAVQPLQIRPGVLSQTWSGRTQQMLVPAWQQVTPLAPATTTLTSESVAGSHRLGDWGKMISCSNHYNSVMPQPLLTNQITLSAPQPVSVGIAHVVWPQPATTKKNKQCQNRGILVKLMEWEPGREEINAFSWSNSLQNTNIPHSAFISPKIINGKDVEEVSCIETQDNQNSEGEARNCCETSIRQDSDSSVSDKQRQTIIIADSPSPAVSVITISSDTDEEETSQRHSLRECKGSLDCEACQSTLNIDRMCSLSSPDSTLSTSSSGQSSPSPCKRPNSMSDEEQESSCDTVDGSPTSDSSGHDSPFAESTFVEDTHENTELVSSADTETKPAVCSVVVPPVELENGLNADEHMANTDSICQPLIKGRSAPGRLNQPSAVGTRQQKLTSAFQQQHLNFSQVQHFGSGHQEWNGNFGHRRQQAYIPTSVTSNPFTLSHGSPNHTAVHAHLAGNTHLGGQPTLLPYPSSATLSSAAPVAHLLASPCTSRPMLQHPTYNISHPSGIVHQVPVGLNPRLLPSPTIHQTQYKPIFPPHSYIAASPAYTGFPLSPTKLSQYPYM

| Structure (SMILES) | residual activity [1] [%] | residual activity [2] [%] | residual activity [3] [%] | residual activity [4] [%] | residual activity [5] [%] | residual activity [6] [%] | residual activity [7] [%] | residual activity [8] [%] | residual activity [9] [%] | residual activity [10] [%] |
| --- | --- | --- | --- | --- | --- | --- | --- | --- | --- | --- |
| COc1cc2ncnc(Nc3ccc(NC(=O)c4ccccc4)cc3)c2cc1OC | 90 | 92 | 59 | 69 | 20 | 100 | 60 | 135 | 103 |  |
| Cc1cccc(-c2[nH]c(C(C)(C)C)nc2-c2ccc3c(c2)OCO3)n1 |  | 92 | 75 | 94 | 79 | 102 | 99 |  |  |  |
| Cc1nc(-c2ccccc2)c(-c2ccncc2)o1 | 103 | 94 | 35 | 24 | 20 | 96 | 91 | 128 | 112 | 94 |
| CC(C)n1cnc2c(NCc3ccccc3)nc(NCCCO)nc21 | 106 | 101 | 95 | 81 | 70 | 84 | 81 | 103 | 107 | 78 |
| N#CC(C#N)=C(N)/C(C#N)=C/c1ccc(O)cc1 |  | 88 | 65 | 84 | 64 | 99 | 87 |  |  |  |
| Cc1cncc2cccc(S(=O)(=O)N3CCCN(C(=O)CN)C[C@H]3C)c12 |  | 91 | 62 | 69 | 60 | 98 | 73 |  | 50 | 134 |
| c1ccc(-c2n[nH]c3c2oc2ccccc23)cc1 | 61 | 90 | 48 | 71 | 51 | 98 | 81 | 139 | 117 |  |
| CC(C)n1cnc2/c(=N/c3cccc(Cl)c3)nc(NCCO)[nH]c21 | 83 | 80 | 58 | 41 | 13 | 57 | 13 | 105 | 102 | 103 |
| CC[n+]1c(/C=C/N(C)c2ccccc2)n(-c2ccccc2)c2ccc(-c3nc4ccccc4s3)cc21 |  | 99 | 59 | 97 | 34 | 104 | 95 | 43 | 96 | 126 |
| CO[C@@H]1[C@H](N(C)C(=O)c2ccccc2)C[C@H]2O[C@]1(C)n1c3ccccc3c3c4c(c5c6ccccc6n2c5c31)C(=O)NC4 | 68 | 78 | 43 | 7 | 5 |  | 12 | 68 | 102 | 115 |
| CC(=O)c1ccc(N2CCOCC2)cc1O | 98 | 78 | 39 | 84 | 74 | 97 | 107 |  | 106 | 148 |
| Nc1cccc(-c2cc3c(Oc4cccc(O)c4)ncnc3[nH]2)c1 |  | 86 | 45 | 4 | 1 | -3 | -1 | 124 |  | 99 |
| c1ccc2c(-c3ccncc3)c[nH]c2c1 | 91 | 48 | 8 | 68 | 65 | 104 | 89 |  | 84 |  |
| CCN(CC)C(=O)c1ccc(Nc2nc(OCC3CCCCC3)c3nc[nH]c3n2)cc1 | 62 |  |  | 31 | 5 | 43 | 7 |  | 95 |  |
| COc1cc2ncc(-c3ccccc3)nc2cc1OC | 100 | 76 | 64 | 69 | 56 |  |  |  |  | 133 |
| Nc1nc(Nc2ccc(S(N)(=O)=O)cc2)nn1C(=S)Nc1c(F)cccc1F | 21 |  |  | 10 | 4 | 13 | 1 | 98 | 77 | 109 |
| COc1cc2ncnc(Nc3ccc(Oc4ccccc4)cc3)c2cc1OC | 105 |  |  | 4 | 5 | 20 | 3 | 112 | 104 | 117 |
| CO[C@H]1[C@@H](OC)C[C@H](C)[C@@H](OC)C2=CC(=O)C=C(NC(=O)/C(C)=C/C=C/[C@H](OC)[C@@H](OC(N)=O)/C(C)=C/[C@@H]1C)C2=O | 105 | 88 | 78 | 78 | 76 |  | 103 | 113 | 106 | 137 |
| Cc1cc(Nc2nc(-c3ccccc3)nc3ccccc23)n[nH]1 |  | 103 | 67 | 23 | 4 | 27 | 5 | 1 | 102 | 17 |
